In PubChem BioAssay (EPA / NIEHS):
Several values for one entry are separate records, joined by “and”; a condition that tells them apart may be missing. Identical values can stand only once. Some compounds were tested as several samples or in several runs, with calls that do not always agree. Activity calls are given as the source filed them. Rule for the calls: active = hit-call score of the fitted dose curve at least 0.9, where 1 is the maximum; inactive = score below 0.9.

What follows are compounds tested on ATP-citrate lyase (ACLY), ACLY (gene 47) (assay: LTEA_HepaRG_ACLY: Life Technologies and Expression Analysis (LTEA) Assay for ATP-citrate lyase (ACLY) using HepaRG (AID 2283466)). Settings: mRNA level, 48 h; actives raise or lower the signal.
Method in brief: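 ACLY expression changes in human HepaRG liver cells are quantified by qRT-PCR after 48 h exposure to test chemicals (maximum 100 uM, half-log steps). Values are fitted in both directions relative to 0.5% DMSO vehicle.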
With `CCNc1nc(N)nc(Cl)n1` the outcome was “inactive”. In the case of `CC(C)(C)[C@@H](O)[C@@H](Cc1ccc(Cl)cc1)n1cncn1`, the AC50 is reported as 50 µM (active). `C=CCOC(Cn1ccnc1)c1ccc(Cl)cc1Cl` (stereo not given) was tested, and the outcome was “inactive”. With `N[C@@H](Cc1cc(I)c(Oc2ccc(O)c(I)c2)c(I)c1)C(=O)O` the outcome was “inactive”. `CCOC(=O)NCCOc1ccc(Oc2ccccc2)cc1` was tested, and the outcome was “inactive”. With `COC(=O)c1ccccc1C(=O)O` the outcome was “inactive”. In the case of `O=C(c1ccccc1)C1CCCCC1`, the outcome is reported as “inactive”. In the case of `CCCCCCC(C)OC(=O)COc1nc(F)c(Cl)c(N)c1Cl` (stereo not given), the outcome is reported as “inactive”. In the case of `CCOC(=O)C(C)Oc1ccc(Oc2nc3ccc(Cl)cc3o2)cc1` (stereo not given), the outcome is reported as “inactive”. `O=C(O)C1(C(=O)Nc2ccc(Cl)cc2Cl)CC1` was tested, and the outcome was “inactive”. In the case of `CC(C)(c1ccc(O)cc1)c1ccc(O)cc1`, the outcome is reported as “inactive”. In the case of `CC(=O)S[C@@H]1CC2=CC(=O)CC[C@]2(C)[C@H]2CC[C@@]3(C)[C@@H](CC[C@@]34CCC(=O)O4)[C@H]12`, the outcome is reported as “inactive”. For `OB(O)O`, the outcome was “inactive”. In the case of `S=C(S)NCCNC(=S)S.[Mn+2].[S-]C([S-])=NCCN=C([S-])[S-].[Zn+2]`, the AC50 is reported as 200 nM (active) and 397 nM (active) and 391 nM (active). `Cc1nn(C)c(Oc2ccccc2)c1C=NOCc1ccc(C(=O)OC(C)(C)C)cc1` was tested, and the AC50 was 1.11 µM (active). `Oc1ccc(C(c2ccc(O)cc2)C(Cl)(Cl)Cl)cc1` was tested, and the AC50 was 78.5 µM (active). With `O=C(O)c1ccccc1` the outcome was “inactive”. With `COC(=O)c1ccc(I)cc1S(=O)(=O)NC(=O)Nc1nc(C)nc(OC)n1` the outcome was “inactive”. For `CCCOC(=O)c1ccc(C(=O)OCCC)nc1`, the outcome was “inactive”. For `CSC(=O)c1cccc2nnsc12`, the outcome was “inactive”. In the case of `COCCO`, the outcome is reported as “inactive”. For `CCCCCOC(=O)COc1cc(N2C(=O)C3=C(CCCC3)C2=O)c(F)cc1Cl`, the outcome was “inactive”. With `CCCCC(CC)CN1C(=O)C2C3C=CC(C3)C2C1=O` (stereo not given) the AC50 was 73 µM (active). In the case of `CCN(CC)C(=O)c1cccc(C)c1`, the outcome is reported as “inactive”. In the case of `c1ccc(Nc2ccccc2)cc1`, the outcome is reported as “inactive”. In the case of `CC1(C)C(C=C(Cl)Cl)C1C(=O)OCc1cccc(Oc2ccccc2)c1` (stereo not given), the outcome is reported as “inactive”.

The compounds below were run on Peroxisomal acyl-coenzyme A oxidase 1 (ACOX1) gene, ACOX1 (gene 51) (assay: LTEA_HepaRG_ACOX1: Life Technologies and Expression Analysis (LTEA) Assay for Peroxisomal acyl-coenzyme A oxidase 1 (ACOX1) gene using HepaRG (AID 2283467)). Settings: mRNA level, 48 h; actives raise or lower the signal.
Method in brief: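 Human HepaRG hepatic cultures, 48 h treatment with test chemicals up to 100 uM. ACOX1 expression read by qRT-PCR relative to 0.5% DMSO vehicle.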
`CCNc1nc(N)nc(Cl)n1` was tested, and the outcome was “inactive”. In the case of `CC(C)(C)[C@@H](O)[C@@H](Cc1ccc(Cl)cc1)n1cncn1`, the outcome is reported as “inactive”. `C=CCOC(Cn1ccnc1)c1ccc(Cl)cc1Cl` (stereo not given) was tested, and the AC50 was 45 µM (active). For `N[C@@H](Cc1cc(I)c(Oc2ccc(O)c(I)c2)c(I)c1)C(=O)O`, the AC50 was 7.94 µM (active). `CCOC(=O)NCCOc1ccc(Oc2ccccc2)cc1` was tested, and the outcome was “inactive”. `COC(=O)c1ccccc1C(=O)O` was tested, and the outcome was “inactive”. `O=C(c1ccccc1)C1CCCCC1` was tested, and the outcome was “inactive”. With `CCCCCCC(C)OC(=O)COc1nc(F)c(Cl)c(N)c1Cl` (stereo not given) the outcome was “inactive”. In the case of `CCOC(=O)C(C)Oc1ccc(Oc2nc3ccc(Cl)cc3o2)cc1` (stereo not given), the outcome is reported as “inactive”. For `O=C(O)C1(C(=O)Nc2ccc(Cl)cc2Cl)CC1`, the AC50 was 81.2 µM (active). `CC(C)(c1ccc(O)cc1)c1ccc(O)cc1` was tested, and the AC50 was 0.199 µM (active) and the outcome was “inactive”. With `CC(=O)S[C@@H]1CC2=CC(=O)CC[C@]2(C)[C@H]2CC[C@@]3(C)[C@@H](CC[C@@]34CCC(=O)O4)[C@H]12` the AC50 was 50 µM (active). `OB(O)O` was tested, and the outcome was “inactive”. For `S=C(S)NCCNC(=S)S.[Mn+2].[S-]C([S-])=NCCN=C([S-])[S-].[Zn+2]`, the AC50 was 799 nM (active) and 1.07 µM (active) and 953 nM (active). For `Cc1nn(C)c(Oc2ccccc2)c1C=NOCc1ccc(C(=O)OC(C)(C)C)cc1`, the AC50 was 1.74 µM (active). `Oc1ccc(C(c2ccc(O)cc2)C(Cl)(Cl)Cl)cc1` was tested, and the AC50 was 85.5 µM (active). For `O=C(O)c1ccccc1`, the outcome was “inactive”. `COC(=O)c1ccc(I)cc1S(=O)(=O)NC(=O)Nc1nc(C)nc(OC)n1` was tested, and the outcome was “inactive”. For `CCCOC(=O)c1ccc(C(=O)OCCC)nc1`, the outcome was “inactive”. For `CSC(=O)c1cccc2nnsc12`, the outcome was “inactive”. In the case of `COCCO`, the outcome is reported as “inactive”. In the case of `CCCCCOC(=O)COc1cc(N2C(=O)C3=C(CCCC3)C2=O)c(F)cc1Cl`, the outcome is reported as “inactive”. With `CCCCC(CC)CN1C(=O)C2C3C=CC(C3)C2C1=O` (stereo not given) the outcome was “inactive”. With `CCN(CC)C(=O)c1cccc(C)c1` the outcome was “inactive”. `c1ccc(Nc2ccccc2)cc1` was tested, and the outcome was “inactive”. `CC1(C)C(C=C(Cl)Cl)C1C(=O)OCc1cccc(Oc2ccccc2)c1` (stereo not given) was tested, and the outcome was “inactive”.

These compounds were tested on Alkaline Phosphatase, Placental (ALPP) gene, ALPP (gene 250) (assay: LTEA_HepaRG_ALPP: Life Technologies and Expression Analysis (LTEA) Assay for Alkaline Phosphatase, Placental (ALPP) gene using HepaRG (AID 2283468;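 for AC50: differentiated human HepaRG liver cells in serum-free induction medium; ALPP transcript by TaqMan qRT-PCR normalized to ACTB GAPDH and POLR2A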)). Settings: mRNA level, 48 h; actives raise or lower the signal.
Method in brief: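 Expression of ALPP was quantified by qRT-PCR against three housekeeping genes in human HepaRG cultures treated for 48 h with an eight-point concentration series up to 100 uM. Activity in either direction was fitted relative to 0.5% DMSO.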
With `CCNc1nc(N)nc(Cl)n1` the outcome was “inactive”. For `CC(C)(C)[C@@H](O)[C@@H](Cc1ccc(Cl)cc1)n1cncn1`, the outcome was “inactive”. `C=CCOC(Cn1ccnc1)c1ccc(Cl)cc1Cl` (stereo not given) was tested, and the AC50 was 50 µM (active). `N[C@@H](Cc1cc(I)c(Oc2ccc(O)c(I)c2)c(I)c1)C(=O)O` was tested, and the outcome was “inactive”. For `CCOC(=O)NCCOc1ccc(Oc2ccccc2)cc1`, the AC50 was 50 µM (active). With `COC(=O)c1ccccc1C(=O)O` the outcome was “inactive”. `O=C(c1ccccc1)C1CCCCC1` was tested, and the outcome was “inactive”. For `CCCCCCC(C)OC(=O)COc1nc(F)c(Cl)c(N)c1Cl` (stereo not given), the outcome was “inactive”. In the case of `CCOC(=O)C(C)Oc1ccc(Oc2nc3ccc(Cl)cc3o2)cc1` (stereo not given), the outcome is reported as “inactive”. With `O=C(O)C1(C(=O)Nc2ccc(Cl)cc2Cl)CC1` the outcome was “inactive”. In the case of `CC(C)(c1ccc(O)cc1)c1ccc(O)cc1`, the outcome is reported as “inactive”. `CC(=O)S[C@@H]1CC2=CC(=O)CC[C@]2(C)[C@H]2CC[C@@]3(C)[C@@H](CC[C@@]34CCC(=O)O4)[C@H]12` was tested, and the outcome was “inactive”. For `OB(O)O`, the outcome was “inactive”. `S=C(S)NCCNC(=S)S.[Mn+2].[S-]C([S-])=NCCN=C([S-])[S-].[Zn+2]` was tested, and the AC50 was 25 µM (active) and the outcome was “inactive”. For `Cc1nn(C)c(Oc2ccccc2)c1C=NOCc1ccc(C(=O)OC(C)(C)C)cc1`, the AC50 was 0.903 µM (active). With `Oc1ccc(C(c2ccc(O)cc2)C(Cl)(Cl)Cl)cc1` the outcome was “inactive”. With `O=C(O)c1ccccc1` the outcome was “inactive”. In the case of `COC(=O)c1ccc(I)cc1S(=O)(=O)NC(=O)Nc1nc(C)nc(OC)n1`, the outcome is reported as “inactive”. `CCCOC(=O)c1ccc(C(=O)OCCC)nc1` was tested, and the outcome was “inactive”. For `CSC(=O)c1cccc2nnsc12`, the outcome was “inactive”. With `COCCO` the outcome was “inactive”. `CCCCCOC(=O)COc1cc(N2C(=O)C3=C(CCCC3)C2=O)c(F)cc1Cl` was tested, and the outcome was “inactive”. With `CCCCC(CC)CN1C(=O)C2C3C=CC(C3)C2C1=O` (stereo not given) the AC50 was 65.4 µM (active). `CCN(CC)C(=O)c1cccc(C)c1` was tested, and the outcome was “inactive”. `c1ccc(Nc2ccccc2)cc1` was tested, and the outcome was “inactive”. In the case of `CC1(C)C(C=C(Cl)Cl)C1C(=O)OCc1cccc(Oc2ccccc2)c1` (stereo not given), the outcome is reported as “inactive”.
